# From PubChem BioAssay AID492956 (The Scripps Research Institute Molecular Screening Center, 2010)
# About 3,300 (0.97%) of roughly 340,000 compounds were called active. The sample as a whole holds a higher share of actives than the screen did. Unmarked numbers belong to inactive results.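 How the source made its calls: active means inhibition above the mean over all tested compounds plus 3 SD (cut at about 30% in these data); inactive means the rest.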
# Target: Platelet-activating factor acetylhydrolase 2, cytoplasmic (Homo sapiens) (UniProt Q99487)
# Test: inhibition of cytoplasmic PAF acetylhydrolase 2 – biochemical, fluorescence polarization, human, primary screen (AID 492956);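 further: inhibitors block probe labeling of enzyme so polarization drops; 0% = enzyme with DMSO and 100% = wells lacking PAFAH2 protein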
# Settings: recombinant PAFAH2, FP-rhodamine activity probe, at 3.39 µM, hits give high values
row,SMILES,inhibition
1,O=C(Nc1ccc(Br)cc1)c1cccc(NC(=O)C2C3CC4OC(=O)C2C4C3)c1 (stereo not drawn),-8.44%
2,O=C(CN1CCc2ccccc2C1)Nc1cccc(S(=O)(=O)N2CCOCC2)c1,5.27%
3,COC(=O)C1=C(C(=O)OC)C(c2cc([N+](=O)[O-])ccc2O)c2sc(=O)[nH]c2S1 (stereo not drawn),11.7%
4,Cc1ccc(S(=O)(=O)N(C)C)cc1NC(=O)COC(=O)/C=C/c1cccs1,59.3% (active)
5,CCOc1ccccc1NS(=O)(=O)c1cc2c3c(c1)C(C)C(=O)N3CCC2 (stereo not drawn),6.38%
6,CC(=O)NC12CC3CC(C1)CC(C(=O)N1CCN(S(=O)(=O)c4cccs4)CC1)(C3)C2,17.5%
7,O=C(Nc1ccc(N2CCOCC2)cc1)c1ccc(-c2ccccc2[N+](=O)[O-])o1,-11.3%
8,O=C(OC1CCOC1=O)c1cccc(S(=O)(=O)Nc2ccc(F)cc2)c1 (stereo not drawn),9.72%
9,O=C1NCC(c2ccccc2)(c2ccccc2)C(=O)N1,-5.72%
10,CC(C)(C)c1ccccc1NC(=O)CN1C(=O)NC2(CCCC2)C1=O,-2.59%
11,CONc1nc2nonc2nc1NOC,5.98%
12,Clc1ccc(CSc2nnc3c(n2)[nH]c2ccccc23)cc1,-12.8%
13,CC1CCCCN1C(=O)Cn1c(=O)oc2cc(S(=O)(=O)N3CCCCC3)ccc21 (stereo not drawn),0.32%
14,O=C(COC(=O)/C=C/c1ccc(Br)o1)Nc1cccc(S(=O)(=O)N2CCOCC2)c1,42% (active)
15,Cc1ccc(C(=O)OCC(=O)Nc2ccc(Cl)cn2)cc1S(=O)(=O)N1CCOCC1,55.8% (active)
16,CCCc1cc(=O)[nH]c(SCc2ccc(C#N)cc2)n1,-7.81%
17,O=C(CC1Sc2ccccc2NC1=O)NNc1ccc(Cl)c(Cl)c1 (stereo not drawn),6.55%
18,CC(C)C1N=C2c3ccccc3N=C(SCC(=O)c3ccc(O)c(O)c3)N2C1=O (stereo not drawn),43.8% (active)
19,CC1CCCCC1NC(=O)CO/N=C/c1ccc(OC(F)F)cc1 (stereo not drawn),5.23%
20,CC(=O)Nc1cccc(C(=O)OCC(=O)Nc2nnc(-c3ccccc3)o2)c1,4.32%
21,Cn1c(=O)c(C(=O)Nc2ncccn2)c(O)c2ccccc21,-2.23%
22,C=CCOc1ccc(/C=C/C(=O)OCC(=O)NC(C)c2ccc(F)cc2)cc1 (stereo not drawn),33.1% (active)
23,COc1cccc(NC(=O)COC(=O)/C=C/c2ccco2)c1,71.4% (active)
24,COCCNC(=O)c1snc2ccc(Cl)cc12,-2.13%
25,CCC(=O)Nc1ccc(C(=O)NNC(=O)c2ccc(Cl)cc2)cc1,-2.08%
26,CCCCNC(=O)OC(C)CNC(=O)OC (stereo not drawn),-6.1%
27,CCC(C)c1ccc(NC(=S)N2CCCC2)cc1 (stereo not drawn),-2.78%
28,CCCCN(C)c1ccc([N+](=O)[O-])cc1,-0.55%
